# Several values for one entry are separate records, joined by “and”; a condition that tells them apart may be missing. Equal values may be shown once. Activity calls are given as the source filed them. Entries that show only a call come without a potency. Unless noted, calls come from the whole dose curve; as a rule, active = well fitted curve in the direction sought with a large enough effect in the repeat runs; inconclusive = weak or mixed curves; inactive = no such curve, though single readings can be large; an effect the other way counts as inactive or inconclusive.
# Assays:
# [1] = qHTS assay to identify small molecule antagonists of the thyroid receptor (TR) signaling pathway - cell viability counter screen (AID 743064); note: nearly all actives have a fitted effect of over 50% in size; note: potency is the fitted concentration of half-maximal effect
# Outline: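 Compounds were tested on GH3.TRE-Luc cells in the presence of T3 at 1 nM final. Following 23.5 h at 37 °C, cell viability was quantified by CellTiter-Fluor.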
# [2] = qHTS assay to identify small molecule antagonists of the thyroid receptor (TR) signaling pathway (AID 743065); note: nearly all actives have a fitted effect of over 55% in size; note: potency is the fitted concentration of half-maximal effect
# Outline: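 GH3.TRE-Luc rat pituitary cells carrying two TR response elements driving luciferase were plated for 4 h, given compound plus 1 nM T3 (final), and incubated 23.5 h at 37 C. ONE-Glo luminescence measured reporter inhibition; CellTiter-Fluor fluorescence tracked cytotoxicity.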
# [3] = tested on: thyroid hormone receptor (rat, GH3 cells); test: qHTS assay to identify small molecule agonists of the thyroid receptor (TR) signaling pathway (AID 743066; calls by dose curve)
# [4] = biological target: Estrogen receptor (Homo sapiens) (UniProt P03372); test: qHTS assay to identify small molecule antagonists of the estrogen receptor alpha (ER-alpha) signaling pathway (AID 743069; active = well fitted curve in the direction sought with a large enough effect in the signal ratio in the repeat runs, not every such curve was filed as active; inconclusive = weak or mixed curves, or effect the other way; inactive = no such curve, though single readings can be large or run the other way; the % refers to the signal ratio; note: potency is the fitted concentration of half-maximal effect)
# Outline: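 HEK293 cells stably carrying an ER-alpha-UAS-bla beta-lactamase reporter were pre-cultured overnight in 2% charcoal-stripped FBS medium. Test compounds in DMSO were added together with 17beta-estradiol for 18 hr at 37C. Read-out was fluorescence after 2 hr with LiveBLAzer B/G FRET substrate at room temperature.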
# [5] = qHTS assay to identify small molecule antagonists of the estrogen receptor alpha (ER-alpha) signaling pathway - cell viability counter screen (AID 743074; calls by dose curve; note: nearly all actives have a fitted effect of over 45% in size)
# [6] = biological target: Estrogen receptor (Homo sapiens) (UniProt P03372); test: qHTS assay to identify small molecule agonists of the estrogen receptor alpha (ER-alpha) signaling pathway (AID 743075; calls by dose curve; note: potency is the fitted concentration of half-maximal effect)
# [7] = biological target: Estrogen receptor (Homo sapiens) (UniProt P03372); test: qHTS assay to identify small molecule agonists of the estrogen receptor alpha (ER-alpha) signaling pathway using the BG1 cell line (AID 743079); conditions: BG1Luc4E2 cells, ERE-luciferase agonist, 22 h; activation: at 70.3 µM (top of the series); note: nearly all actives have a fitted effect of over 20% in size
# [8] = qHTS assay to identify small molecule antagonists of the estrogen receptor alpha (ER-alpha) signaling pathway using the BG1 cell line (AID 743080; calls by dose curve;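 note: BG1 cells stimulated with 17beta-estradiol alongside compound; nearly all actives have a fitted effect of over 25% in size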; note: potency is the fitted concentration of half-maximal effect)
# Outline: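 BG1-Luc-4E2 cells (endogenous full-length ER-alpha, stable 4×ERE-luciferase) were starved 5 days in phenol-red-free medium with 10% charcoal-stripped FBS, plated 24 h, then given compound plus 17beta-estradiol for 21.5 h at 37 C; ONE-Glo luminescence read after 30 min.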
# [9] = qHTS assay to identify small molecule antagonists of the estrogen receptor alpha (ER-alpha) signaling pathway using the BG1 cell line - cell viability counter screen (AID 743081);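 note: compound given together with 17beta-estradiol as the ER stimulus; nearly all actives have a fitted effect of over 45% in size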
# [10] = biological target: Aromatase (Homo sapiens) (UniProt P11511); test: qHTS assay to identify aromatase inhibitors (AID 743083); note: nearly all actives have a fitted effect of over 55% in size; note: potency is the fitted concentration of half-maximal effect
# Chain of Aromatase (Homo sapiens) (P11511 whole entry, looked up): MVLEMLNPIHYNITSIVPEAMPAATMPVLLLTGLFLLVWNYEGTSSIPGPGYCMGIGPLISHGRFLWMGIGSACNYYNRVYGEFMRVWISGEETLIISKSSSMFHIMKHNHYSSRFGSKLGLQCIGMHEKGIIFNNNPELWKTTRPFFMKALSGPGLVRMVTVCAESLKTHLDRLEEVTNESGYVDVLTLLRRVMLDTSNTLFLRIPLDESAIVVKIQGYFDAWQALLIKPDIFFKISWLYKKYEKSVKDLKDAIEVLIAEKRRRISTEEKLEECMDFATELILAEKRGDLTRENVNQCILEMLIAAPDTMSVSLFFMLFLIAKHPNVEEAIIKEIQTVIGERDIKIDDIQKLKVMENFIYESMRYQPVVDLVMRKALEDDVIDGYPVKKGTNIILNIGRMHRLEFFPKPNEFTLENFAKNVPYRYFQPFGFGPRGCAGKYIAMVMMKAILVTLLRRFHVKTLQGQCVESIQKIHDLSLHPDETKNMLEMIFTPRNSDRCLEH
# Chain of Estrogen receptor (Homo sapiens) (P03372 whole entry, looked up): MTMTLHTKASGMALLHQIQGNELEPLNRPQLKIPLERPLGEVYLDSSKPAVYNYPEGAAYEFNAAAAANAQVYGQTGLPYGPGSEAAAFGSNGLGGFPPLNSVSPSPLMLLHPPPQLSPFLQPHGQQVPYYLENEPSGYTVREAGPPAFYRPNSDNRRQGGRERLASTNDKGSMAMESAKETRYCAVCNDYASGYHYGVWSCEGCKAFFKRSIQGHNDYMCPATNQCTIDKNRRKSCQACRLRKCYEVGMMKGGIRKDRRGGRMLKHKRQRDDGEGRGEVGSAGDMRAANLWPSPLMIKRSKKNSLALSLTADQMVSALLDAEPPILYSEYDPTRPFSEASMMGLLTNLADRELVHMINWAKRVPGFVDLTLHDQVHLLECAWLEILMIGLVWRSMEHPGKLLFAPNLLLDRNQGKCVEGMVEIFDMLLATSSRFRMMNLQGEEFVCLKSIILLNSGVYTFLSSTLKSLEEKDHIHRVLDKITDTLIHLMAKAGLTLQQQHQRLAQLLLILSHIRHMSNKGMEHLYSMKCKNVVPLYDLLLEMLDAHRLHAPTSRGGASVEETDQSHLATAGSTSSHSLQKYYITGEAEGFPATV
SMILES,Potency [1],Potency [2],outcome [3],Potency [4],Potency [5],Potency [6],Potency [7],Potency [8],Potency [9],Potency [10]
CC(CO)CO,inactive,inactive,inactive,inactive,inactive,inactive,inactive,inactive,inactive,inactive
CN1C(C(=O)Nc2ccccn2)=C(O)c2sccc2S1(=O)=O,inactive,inactive,inactive,inactive,inactive,inactive,inactive,inactive,,inactive
NCCNCCO,inactive,inactive,inactive,inactive,inactive,inactive,inactive,inactive,inactive,inactive
C[C@@H](CN(C)C)CN1c2ccccc2Sc2ccccc21,4.03 µM (active),10.1 µM (active),inactive,inactive,inactive,inactive,inactive,inactive,inactive,inactive
OCCOCC#CCOCCO,inactive,inactive,inactive,inactive,inactive,inactive,inactive,inactive,inactive,inactive
Cc1ccccc1N=C(N)Nc1ccccc1C,inactive,inactive,inactive,inactive,inactive,inactive,inactive,inactive,,inactive
C=C1C[C@@]23CC[C@H]4[C@@](C)(CCC[C@@]4(C)C(=O)O[C@@H]4O[C@H](CO)[C@@H](O)[C@H](O)[C@H]4O)[C@@H]2CC[C@]1(O[C@@H]1O[C@H](CO)[C@@H](O)[C@H](O[C@@H]2O[C@H](CO)[C@@H](O)[C@H](O)[C@H]2O)[C@H]1O[C@@H]1O[C@H](CO)[C@@H](O)[C@H](O)[C@H]1O)C3,inactive,inactive,inactive,inactive,inactive,inactive,inactive,inactive,,inactive
CC(O)c1ccccc1 (centres undefined),inactive,inactive,inactive,inactive,inactive,inactive,inactive,inactive,inactive,inactive
O=C(O)CCCCCCCCCCCBr,inactive,inactive,inactive,inactive,inactive,inactive,inactive,inactive,inactive,inactive
CCOc1ccccc1O[C@H](c1ccccc1)[C@H]1CNCCO1,16.8 µM (active),26.6 µM (active),inactive,inactive,inactive,inactive,inactive,inactive,inactive,inactive
Cc1cc2c(OCC(CNC(C)(C)C)OC(=O)c3ccccc3)cccc2[nH]1 (centres undefined),11.9 µM (active),26.6 µM (active),inactive,inactive,inactive,inactive,inactive,inactive,inactive,inactive
COc1ncnc(NS(=O)(=O)c2ccc(N)cc2)c1OC,inactive,inactive,inactive,inactive,inactive,inactive,inactive,inactive,inactive,inactive
CC1(C)S[C@@H]2[C@H](NC(=O)C(c3ccccc3)S(=O)(=O)O)C(=O)N2[C@H]1C(=O)O (some centres undefined),inactive,inactive,inactive,inactive,inactive,inactive,inactive,inactive,,inactive
C1C[C@@H]2[C@H]3CC[C@H](C3)[C@@H]2C1,inactive,inactive,inactive,inactive,inactive,inactive,inactive,inactive,inactive,inactive
O=Cc1c2ccccc2c(Cl)c2ccccc12,inactive,inactive,inactive,inactive,inactive,13.5 µM [inconclusive] (active),inactive,inactive,inactive,inactive
O=C(O)CCC(=O)C(=O)O,inactive,inactive,inactive,inactive,inactive,inactive,inactive,inactive,inactive,inactive
CCOC(C)=O,inactive,inactive,inactive,inactive,inactive,inactive,inactive,inactive,inactive,inactive
O=C1NC(=O)c2cc([N+](=O)[O-])ccc21,inactive,inactive,inactive,inactive,inactive,inactive,inactive,inactive,inactive,inactive
C=C1CCC2CC1C2(C)C (centres undefined),inactive,inactive,inactive,inactive,inactive,inactive,inactive,inactive,inactive,inactive
CCC=CC#N,inactive,inactive,inactive,inactive,inactive,inactive,inactive,inactive,inactive,inactive
C[C@@H](O)[C@H]1C(=O)N2C(C(=O)O)=C([C@H]3CCCO3)S[C@H]12,inactive,inactive,inactive,inactive,inactive,inactive,inactive,inactive,inactive,inactive
CCC(C)COC(C)=O (centres undefined),inactive,inactive,inactive,inactive,inactive,inactive,inactive,inactive,inactive,inactive
CN1C(=O)N(c2ccccc2Br)Cc2cnc(Nc3ccc4c(c3)OCC(CO)O4)nc21 (centres undefined),54.5 µM (active),27.3 µM (active),inactive,2.75 µM [cytotoxic] (active),,,,,,
Cc1ccc(C(C)(C)O)cc1,inactive,inactive,inactive,inactive,inactive,inactive,inactive,inactive,inactive,inactive

SMILES,Potency [1],Potency [2],outcome [3],Potency [4],Potency [5],Potency [6],Potency [7],Potency [8],Potency [9],Potency [10]
CCC(=O)C1CC(C(C)C)CC=C1C (centres undefined),inactive,inactive,inactive,inactive,inactive,inactive,inactive,inactive,inactive,inactive
COC(=O)CCS,inactive,inactive,inactive,inactive,inactive,inactive,inactive,inactive,inactive,inactive
Cc1cc(=O)c2c(O)c3c(O)cc(=O)c4c3c3c(cc(O)c1c23)C(C)(C)C=4O,0.841 µM (active),0.596 µM (active),,,,,,,,
CC(C)(C)C(=O)C(=O)O,inactive,inactive,inactive,inactive,inactive,inactive,inactive,inactive,inactive,inactive
C=CC(=O)[O-].C=CC(=O)[O-].[Zn+2],inactive,inactive,inactive,inactive,inactive,inactive,inactive,inactive,inactive,inactive
Cc1ccc(CO)cc1,inactive,inactive,inactive,inactive,inactive,inactive,inactive,inactive,inactive,inactive
C=C(C)CCCC(C)CCO (centres undefined),inactive,inactive,inactive,inactive,inactive,inactive,inactive,inactive,inactive,inactive
Cc1cc(C)cc(N)c1,inactive,inactive,inactive,inactive,inactive,inactive,inactive,inactive,inactive,inactive
O=c1[nH]ncc2ccccc12,inactive,inactive,inactive,inactive,inactive,inactive,inactive,inactive,inactive,inactive
Cc1cc(C)c(N)cc1C,inactive,inactive,inactive,inactive,inactive,inactive,inactive,inactive,inactive,
O=C(/C=C/c1ccc(O)c(O)c1)O[C@@H]1C[C@@](OC(=O)/C=C/c2ccc(O)c(O)c2)(C(=O)O)C[C@@H](O)[C@@H]1O,inactive,inactive,inactive,inactive,inactive,inactive,inactive,inactive,inactive,inactive
Nc1ncnc2c1ncn2[C@H]1CC[C@@H](CO)O1,inactive,inactive,inactive,inactive,inactive,inactive,inactive,inactive,inactive,inactive
C=C(C)C(=O)OCCCCCCCCCCCCC,inactive,inactive,inactive,inactive,inactive,inactive,inactive,inactive,inactive,inactive
Cc1ccco1,inactive,inactive,inactive,,inactive,inactive,inactive,inactive,inactive,inactive
O=C=Nc1cccc(C(F)(F)F)c1,60.7 µM (active),54.1 µM (active),inactive,,inactive,inactive,inactive,inactive,inactive,
C/C=C/C=C/C=O,inactive,inactive,inactive,inactive,,inactive,inactive,inactive,inactive,inactive
CN1C(=O)OC(C)(C)C1=O,inactive,inactive,inactive,,inactive,inactive,inactive,inactive,inactive,inactive
Brc1cc2ccccc2c2ccccc12,inactive,inactive,inactive,,inactive,inactive,inactive,inactive,inactive,inactive
CO[C@]1(NC(=O)CSC(F)F)C(=O)N2C(C(=O)O)=C(CSc3nnnn3CCO)CO[C@H]21,inactive,inactive,inactive,,inactive,inactive,inactive,inactive,inactive,inactive
O=C(OCC(O)CO)c1ccccc1Nc1ccnc2cc(Cl)ccc12 (centres undefined),inactive,inactive,inactive,,inactive,inactive,inactive,inactive,inactive,inactive
C=CC(C)(CCC=C(C)C)OC(=O)CC(C)C (centres undefined),inactive,inactive,inactive,,inactive,inactive,inactive,inactive,inactive,inactive
Clc1ccc(Nc2nnc(Cc3ccncc3)c3ccccc23)cc1,inactive,13.3 µM (active),inactive,,inactive,inactive,inactive,21.1 µM (active) and 26.6 µM (active),inactive,5.31 µM (active) and 13.3 µM (active)
Brc1cc(Br)c(Oc2cc(Br)c(Br)cc2Br)cc1Br,inactive,inactive,inactive,,inactive,inactive,inactive,inactive,inactive,
